Screening data deposited in PubChem by National Center for Advancing Translational Sciences (NCATS).
IL-1B inflam inh: inflammasome signaling inhibition, IL-1 beta readout; THP-1 LPS/ATP IL-1B secretion, AlphaLISA, 16 h; stronger effect = lower value; 4.7% of 360,000 active; AID 743279; activity change, % at 57.5 µM; in the data active = activity change below about -50%; inconclusive = mostly about -30% to -49%
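THP-1 cells pretreated 1 hr with compounds (up to 57.5 uM final), then stimulated with LPS (250 ng/mL final) plus ATP (1.25 mM final); secreted IL-1B measured by AlphaLISA after 16 hr, decreased signal indicating inhibition.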
HT1080 IDH1KD tx: kills HT-1080 cells with IDH1 knockdown. HT-1080 IDH1 knockdown viability, ATP luminescence, 48 h. Potency, µM (doses to about 46.1 µM), usual class: cytotoxic. 2% of 360,000 active. AID 686971
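% activity derives from luminescence (CellTiter-Glo), normalised to DMSO and no-cell wells. HT-1080-IDH1KD cells, 750/well, had 48 h compound exposure at 37 °C.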
ELG1 DNA repair: inhibitors of ELG1-dependent DNA repair in HEK293T cells. HEK293T ELG1-luciferase reporter, luminescence, 16 h; DNA damage induced by 5-fluorouridine. Potency, µM (highest dose often 46.1 µM), usual class: inhibitors. 2.3% of 330,000 active. AID 504467; also: nearly all actives have a fitted effect of over 55% in size
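In this reporter screen, reduction of luminescence relative to DMSO vehicle indicated activity. Compounds and 5-fluorouridine were added together to 2,000 cells per well, incubated for 16 hr at 37 °C, then developed with ONE-Glo.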
TDP1 cell CPT: growth inhibition of DT40 Tdp1-/-;hTDP1 cells with camptothecin (screen for TDP1 inhibitors). chicken DT40 Tdp1-/-;hTDP1 cells + 20 nM CPT, ATP luminescence, 48 h. Potency, µM (doses to about 46.2 µM), actives largely listed as inhibitors. 12% of 420,000 active; also: nearly all actives have a fitted effect of over 55% in size
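Chicken DT40 Tdp1-/- cells complemented with human TDP1, 400 cells/well, exposed to compounds plus 20 nM camptothecin for at least 48 h at 37 C; viability read as ATP content by CellTiter-Glo luminescence.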
HT1080NT lethal: kills 2HG-producing HT-1080-NT fibrosarcoma cells | HT-1080-NT fibrosarcoma viability, CellTiter-Glo ATP luminescence, 48 h | Potency, µM (series often up to 46.1 µM), most hits filed as cytotoxic | 1.6% of 360,000 active | AID 686970;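 also: NT is the 2HG producing partner of a matched IDH1 knockdown line; nearly all actives have a fitted effect of over 55% in size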
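Compounds were tested in concentration-response format on HT-1080-NT cells for 48 hours at 37 degrees C. Cell viability came from CellTiter-Glo luminescence; curves were classified by r2, response magnitude and activity.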
TDP1 cell noCPT: qHTS for Inhibitors of human tyrosyl-DNA phosphodiesterase 1 (TDP1): qHTS in cells in absence of CPT; DT40 Tdp1-/- hTDP1 cells, no CPT, ATP luminescence, 48 h; Potency, µM (top dose mostly 46.2 µM), usual class: inhibitors; 15% of 420,000 active; AID 686978, 2013; also: nearly all actives have a fitted effect of over 55% in size
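DT40 Tdp1-/-;hTDP1 cells, no CPT (DMSO vehicle only), 400 cells/well; compounds pin-transferred; ≥48 hr, 37 °C; CellTiter-Glo 30 min RT dark, luminescence read.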
Numbers stand for hits; – = inactive; ? = inconclusive; · = not tested or not shown. An excerpt weighted towards active compounds, which were near 19% of everything screened. Unless noted, calls follow the shape of the dose curve; as a rule, active = well fitted curve in the direction sought with a large enough effect; inconclusive = small, poorly fitted or top-dose-only effect, or another doubt; inactive = no such curve, though single readings can be large; an effect the other way counts as inactive or inconclusive.

SMILES | IL-1B inflam inh | HT1080 IDH1KD tx | ELG1 DNA repair | TDP1 cell CPT | HT1080NT lethal | TDP1 cell noCPT
O=C(c1cccc(Cl)c1)N1CCC(N2CCC(C(=O)N3CCOCC3)CC2)CC1 | – | – | – | – | – | –
CC(C)NC(=O)N1CCCC2(CCN(C(=O)c3csnn3)CC2)C1 | · | · | · | – | · | –
COc1ccccc1NS(=O)(=O)c1cc(NC(=O)c2cccs2)ccc1N1CCCCC1 | – | – | – | 16µM | – | 15µM
COc1ccc(N=Cc2nc(-c3ccccc3)oc2OC(C)=O)cc1 | – | – | ? | ? | – | 13µM
O=c1[nH]nnc2sc3c(c12)CCCC3 | – | – | 13µM | ? | – | ?
COC(=O)CC1Oc2ccc(Cl)cc2-n2cc(-c3ccccc3)nc21 (stereo unspecified) | · | · | · | 21µM | · | 13µM
Cc1c(CCOC(=O)C23CC4CC(CC(C4)C2)C3)sc[n+]1CC#N | -102 | ? | – | 3.3µM | ? | 5.2µM
CC(=O)Nc1cncc(-c2cccc(C(=O)N3CCOCC3)c2)n1 | – | – | · | – | – | 6.51µM
CC(=O)CSc1cc(-c2ccccc2)nc2ncnn12 | ? | – | – | – | – | ?
COC(=O)C1=C(C)NC(C)=C(C(=O)OC(C)C)C1c1cccc2nonc12 (stereo unspecified) | – | – | · | ? | – | ?
CCOc1ccccc1/C=C/c1onc(C)c1S(=O)(=O)N1CCC(C(=O)N(CC)CC)CC1 | – | – | 5.8µM | 15µM | – | 16µM
COc1ccc(C(=O)NCc2ccc3c(c2)CCN3C(=O)c2ccc(F)cc2)cc1 | · | · | · | ? | · | 21µM
Cc1ccc(-c2nc3ccccn3c2Nc2ccccc2C)s1 | · | · | · | ? | · | 21µM
CC(C)c1nnc(NC(=O)COc2ccccc2[N+](=O)[O-])s1 | – | – | ? | – | – | –
Cc1ccc(-n2cc(CN3CCN(c4ccccn4)CC3)c(-c3ccc(F)cc3)n2)cc1 | ? | ? | – | – | – | 16µM
Cc1cccc(N2C(=O)CC(Sc3ccccc3C(=O)O)C2=O)c1 (stereo unspecified) | – | – | – | ? | – | ?
CCn1cc(CN(C)C(=O)/C=C/c2ccc([N+](=O)[O-])cc2)c(C)n1 | – | – | – | ? | – | 14.6µM
CNc1ccc(/C=C2\COc3ccccc3C2=O)cc1[N+](=O)[O-] | – | – | – | ? | – | 12µM
Cc1ccccc1C1=NC(C(F)(F)F)(C(F)(F)F)c2c(n(C)c(=O)n(C)c2=O)N1 | – | – | ? | ? | – | 23µM
C=C(C)Cn1c(SCC(=O)N/N=C/c2cccc(O)c2)nc2ccccc2c1=O | – | – | 21µM | ? | – | ?
CC1=C(C(=O)N(C(C)C)C(C)C)CC(CC(=O)NCCCN(C)C)C(=O)N1Cc1ccc(F)cc1 (stereo unspecified) | – | – | · | – | – | –
CCCn1nnnc1NCc1ccccc1C | – | – | – | – | – | –
CC1CCCN(S(=O)(=O)c2ccc(NC(=O)CN3CCN(C)CC3)cc2)C1 (stereo unspecified) | – | – | – | ? | – | –
CC(=O)Oc1ccc(C(=O)NCc2ccco2)cc1 | – | – | – | – | – | –
S=C(NCCN1CCOCC1)Nc1cccc2ccccc12 | – | – | – | – | – | –
SMILES | IL-1B inflam inh | HT1080 IDH1KD tx | ELG1 DNA repair | TDP1 cell CPT | HT1080NT lethal | TDP1 cell noCPT
COc1ccc(CCNC(=O)c2cccc(S(=O)(=O)N3CCCC3)c2)cc1OC | – | – | – | ? | – | ?
CCOC(=O)C1CCN(CC(=O)Nc2ccc(S(=O)(=O)N3CCC(C)CC3)cc2)CC1 | – | – | ? | ? | – | 21µM
COc1ccc(CCNC(=O)C(=O)NCC2CCCN2S(=O)(=O)c2ccccc2)cc1 (stereo unspecified) | – | – | ? | 20.6µM | ? | 18.4µM
C[C@H](CO)N1C[C@H](C)[C@@H](CN(C)C(=O)Nc2ccccc2)Oc2c(NC(=O)Cc3ccccc3)cccc2C1=O | – | – | – | – | – | –
O=C(NCc1ccc2c(c1)OCO2)c1nc(S(=O)(=O)Cc2ccccc2)ncc1Cl | -104.1 | 16.4µM | – | 2.59µM | 16.4µM | 4.11µM
C=CCNc1ncnc2c1ncn2[C@H]1CN(Cc2ccc(-c3ccccc3)cc2)C[C@@H](CO)O1 | – | ? | · | 16.4µM | ? | 23.1µM
CN(C)c1cccc(C(=O)NNC(=O)/C=C/c2cccs2)c1 | – | – | – | – | – | –
O=C(Nc1nc2ccccc2[nH]1)C1CCC1 | – | ? | ? | ? | ? | 23µM
O=C(Nc1cccc(S(=O)(=O)N2CCCCC2)c1)c1cccs1 | – | – | – | – | – | ?
O=S(Cc1ccc(Br)cc1)Cc1nnc(SCc2ccc(Cl)cc2)n1-c1ccccc1 (stereo unspecified) | -68.5 | – | ? | 16.4µM | – | 18.4µM
O=C(NNC(=O)C1CCN(c2ncccn2)CC1)c1ccncc1 | – | – | – | – | – | –
CN(C)CCCN1c2ccccc2Sc2ccc(C(F)(F)F)cc21 | -62 | · | – | ? | · | 24µM
CC(=O)Nc1nonc1-c1nnc(SCC(=O)Nc2ccc(C)cc2C)n1C | · | · | · | – | · | ?
c1ccc(CN2CCN(C3=Nc4cccc5cccc3c45)CC2)cc1 | -90 | – | ? | ? | – | ?
COc1ccc(C(=O)N(Cc2cc(OC)c(OC)c(OC)c2)c2ccccn2)cc1 | · | · | · | ? | · | 20.6µM
COc1ccc(N2C(=O)CC(N3CCN(c4ccc(Cl)cc4)CC3)C2=O)cc1 (stereo unspecified) | -51 | – | – | – | – | –
O=C(Cc1coc2cc(O)ccc12)N1CCN(S(=O)(=O)c2ccc(Br)cc2)CC1 | ? | – | · | ? | – | 23.1µM
Cc1c(C(=O)N2CCN(c3ccc(F)cc3)CC2)sc2ncnc(N3CCN(c4ccccn4)CC3)c12 | -84 | · | 6.5µM | 18µM | · | 15µM
COc1ccc(-n2c(=O)cnc3cnc(OC)nc32)cc1 | · | · | · | – | · | –
C/C(=N\Nc1ccc(C)c(Cl)c1)c1ccncc1 | – | – | ? | – | – | ?
Cc1ccc2nc(SCC(=O)Nc3cc(C(C)(C)C)nn3-c3ccccc3)[nH]c2c1 | – | ? | – | ? | – | –
Cc1ccc(S(=O)(=O)N2CCCN(c3nc(-c4cccs4)nc4ccccc34)CC2)cc1 | · | · | · | 13µM | · | ?
COc1ccc2nc3ccccc3[n+]([O-])c2c1 | – | – | · | – | – | ?
NC(=O)C1CCN(C(=O)c2ccc(Cl)c(S(=O)(=O)N3CCc4ccccc43)c2)CC1 | – | – | · | ? | – | ?
COc1cc(OC)c(OC)cc1CNC(=O)c1cccc(S(=O)(=O)N2CCc3ccccc3C2)c1 | – | – | ? | 13µM | ? | 8.2µM
CCOC(=O)N1CCN(C(=O)c2ccc(CS(=O)c3cccc(C)c3)o2)CC1 (stereo unspecified) | – | – | · | – | – | –
